# Source: PubChem BioAssay
# Sfp PPTase inh: inhibitors of Bacillus subtilis Sfp phosphopantetheinyl transferase. Biochemical Sfp PPTase activity, qHTS. Potency, µM, for the others: largest response in the series, negative = inhibition, hits mostly inhibitors. actives 3.5% (n = 310,000);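 further: the enzyme is Sfp with the accession as filed and its product quenches rhodamine fluorescence; 0% = enzyme reaction without inhibitor and -100% = no enzyme wells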
#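 Sfp 15 nM + cpd, 15 min RT; start w/ rhodamine-CoA 5 uM, BHQ-2-YbbR 12.5 uM (final); 50 mM Hepes pH 7.6, 10 mM MgCl2, 0.01% NP-40, 0.01% BSA; read 525/598 nm at 0 and 30 min.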
# G9a inh: blocks human histone lysine methyltransferase G9a | G9a H3K9 monomethylation, AlphaScreen, 2 h | actives 8.8% (n = 350,000) | Potency, µM (series often up to 102 µM), for the others: at the highest dose activity, negative = inhibition, most hits filed as inhibitors | Q96KQ7; further: on the % scale 0 is the no-effect control and ±100 the full control effect; nearly all actives have a fitted effect of over 75% in size
#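 AlphaScreen read-out: biotin-H3K9 peptide (500 nM) methylation by 20 nM enzyme with 20 uM SAM, 2 h at room temperature after 15 min compound preincubation; anti-monomethyl H3K9 antibody plus donor/acceptor beads, 10 min dark.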
# HP1b chromo inh: inhibitors of HP1-beta chromodomain binding to methylated histone tails; AlphaScreen HP1-beta / biotin-H3K9me3 peptide binding; Potency, µM (highest dose often 114 µM), for the others: at the highest dose activity change, negative = inhibition, hits mostly inhibitors; AID 540317; actives 0.56% (n = 390,000); further: nearly all actives have a fitted effect of over 70% in size
#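 AlphaScreen: HP1-beta (50 nM) preformed 30 min with biotin-H3(1-18)K9me3 peptide (50 nM) in PBS pH 7.4, 0.01% Tween-20. Compound added for 30 min at RT, then streptavidin donor/nickel chelate acceptor beads (10 ug/mL) for 30 min.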
# BAZ2B inh: inhibitors of human BAZ2B bromodomain. Q9UIF8. AlphaScreen BAZ2B-H3K14Ac peptide displacement. Potency, µM (titrated, usually from 114 µM), without a hit: top-dose activity change, negative = inhibition, actives largely listed as inhibitors. actives 4.4% (n = 360,000); further: on the % scale 0 is the no-effect control and ±100 the full control effect; nearly all actives have a fitted effect of over 60% in size
#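 BAZ2B (50 nM) with biotin-H3(5-23)K14Ac peptide (50 nM) in PBS pH 7.4, 0.01% Tween-20, preformed 30 min, then compound 30 min at room temperature; top concentration 110uM. AlphaScreen streptavidin donor/nickel chelate acceptor beads (10 ug/mL final), 20 min dark, signal read.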
# JMJD2A Tudor: blocks the human JMJD2A Tudor domain. O75164. AlphaScreen JMJD2A-Tudor / H3K4me3 peptide binding. Potency, µM (doses to about 114 µM), for the others: at the top dose activity change, negative = inhibition, actives largely listed as inhibitors. actives 4.4% (n = 390,000); further: on the % scale 0 is the no-effect control and ±100 the full control effect; nearly all actives have a fitted effect of over 50% in size
# Target sequence (O75164 whole entry, looked up, the tested form may be a part): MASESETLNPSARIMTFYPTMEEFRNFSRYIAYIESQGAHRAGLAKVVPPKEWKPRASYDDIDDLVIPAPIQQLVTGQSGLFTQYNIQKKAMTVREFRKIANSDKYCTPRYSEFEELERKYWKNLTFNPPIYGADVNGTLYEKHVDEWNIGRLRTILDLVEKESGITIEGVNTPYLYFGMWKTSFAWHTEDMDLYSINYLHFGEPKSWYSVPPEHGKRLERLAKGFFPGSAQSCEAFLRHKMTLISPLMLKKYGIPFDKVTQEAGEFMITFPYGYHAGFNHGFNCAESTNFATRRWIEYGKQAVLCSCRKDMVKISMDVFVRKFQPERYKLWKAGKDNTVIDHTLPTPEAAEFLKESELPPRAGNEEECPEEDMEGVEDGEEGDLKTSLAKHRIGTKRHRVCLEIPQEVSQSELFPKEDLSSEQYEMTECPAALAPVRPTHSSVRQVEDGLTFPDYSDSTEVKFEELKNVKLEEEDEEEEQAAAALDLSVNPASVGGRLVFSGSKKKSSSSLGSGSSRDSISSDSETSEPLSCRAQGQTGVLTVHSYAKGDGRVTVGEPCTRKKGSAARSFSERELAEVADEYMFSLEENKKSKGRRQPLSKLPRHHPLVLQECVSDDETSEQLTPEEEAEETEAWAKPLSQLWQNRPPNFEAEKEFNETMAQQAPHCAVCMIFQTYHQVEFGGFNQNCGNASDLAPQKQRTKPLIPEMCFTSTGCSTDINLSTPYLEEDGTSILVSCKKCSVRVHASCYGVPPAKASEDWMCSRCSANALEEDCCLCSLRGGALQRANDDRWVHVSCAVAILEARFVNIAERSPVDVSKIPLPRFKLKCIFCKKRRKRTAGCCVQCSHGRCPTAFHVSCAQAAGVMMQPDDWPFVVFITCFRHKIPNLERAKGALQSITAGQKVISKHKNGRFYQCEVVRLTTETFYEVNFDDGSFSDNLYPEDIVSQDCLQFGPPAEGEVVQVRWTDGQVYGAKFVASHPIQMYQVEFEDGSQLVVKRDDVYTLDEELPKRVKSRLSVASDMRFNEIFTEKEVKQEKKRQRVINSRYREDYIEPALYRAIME
# PLK1 PBD inh: inhibitors of human PLK1 polo-box domain binding; Plk1 PBD binding of FITC phosphopeptide, fluorescence polarization; Potency, µM, without a hit: max response, negative = inhibition, usual class: inhibitors; actives 2.8% (n = 360,000); further: series mostly up to about 57 µM; on the % scale 0 is the no-effect control and ±100 the full control effect; nearly all actives have a fitted effect of over 65% in size
# An asterisk follows results filed as active; ? = inconclusive; . = no result given; ! = not confirmed by another sample; [ ] = another dose, or the depositor's remark. The list is not random: actives were taken first. Their share in the collection is about 12%. The call rests on the fitted dose curve; in most records, active means well fitted curve in the direction sought with a large enough effect; inconclusive means small, poorly fitted or top-dose-only effect, or another doubt; inactive means no such curve, though single readings can be large; an effect the other way counts as inactive or inconclusive. Potency means the concentration at half of the fitted maximal effect.
SMILES,Sfp PPTase inh,G9a inh,HP1b chromo inh,BAZ2B inh,JMJD2A Tudor,PLK1 PBD inh
O=[N+]([O-])/C=C\c1ccc(N2CCCC2)c(F)c1,?,8%[59 µM],31%,-11%,-4%,-28%
CCOC(=O)/C=C/C(=O)OCC(=O)N1CCN(C(=O)c2ccco2)CC1,-11%,-21%,7%,-28%,-18%,-18%
CC(C(=O)NCCc1ccc(F)cc1)N1CCN(Cc2ccccc2)CC1 (stereo not given),-9%,-6%[59 µM],13%,-6%,-11%,-5%
COc1ccc(/C=N/N2CCN(Cc3ccccc3)CC2)cc1,-4%,-10%[59 µM],?,?,?,5%
CC1Cn2c(nnc2-c2cc3ccccc3cc2O)S1 (stereo not given),-17%,?,15%,-8%,-32%,1%
Cc1cc(NC(=O)c2ccoc2C)no1,-27%,5µM*,13%,-1%,-33%,?
COc1ccc(-c2nnc(SCC(=O)Nc3cccc(C(F)(F)F)c3)nc2-c2ccc(OC)cc2)cc1,.,41%[59 µM],16%,8%,?,.
COc1cc(C)c(CN2CCC(Cc3ccccc3)CC2)cc1C,-24%,.,-19%,56µM*,28µM*,-11%
Cc1ccc(NC(=S)N(CCN(C)C)Cc2cccs2)c(C)c1,32µM*,40µM*,-7%,-24%,-5%,8.4µM*
CCN(CC)CCCn1c2c(c(SCC(=O)Nc3ccc4c(c3)OCO4)nc1=O)CCC2,.,?,25%,9%,-11%,-2%
NC(=O)CSc1nnc2ccc(-c3ccc(Cl)cc3)nn12,22%,50µM*,28%,89µM*,-11%,-10%
COc1ccc(CCNC(=O)Cn2c(C)c3cnn(-c4ccccc4)c(=O)c3c2C)cc1OC,.,3%[59 µM],28%,-21%,-15%,.
COc1cccc(NC(=S)N(CCC(C)C)C2CCN(C(C)=O)CC2)c1,-11%,19%,47%,-10%,-7%,-11%
O=C(Nc1ccc(C(=O)OCc2cc(=O)n3c4c(sc3n2)CCCC4)cc1)c1ccccc1,.,17%[59 µM],12%,-2%,-6%,.
Cc1ccc(CNC(=O)CCS(=O)(=O)c2ccc3c(c2)NC(=O)CO3)cc1,4%,-3%,20%,-20%,?,27µM*
COc1ccc(C(=O)/C=C/c2ccc(OCc3ccccc3)cc2)cc1CSCC(=O)O,8%,56%,-17%,-6%,56µM*,24µM*
COC(=O)C/C=C/[C@@H](C)[C@H](OC)c1c(Br)ccc2c1OCO2,9%,.,.,.,.,.
CC(=O)OC1CC[C@@]2(C)C3=CC(=O)[C@]4(C)C(CC5OC6(OCC(C)CC6Br)C(C)C54)C3CC[C@H]2C1 (stereo not given in full),10%,.,.,.,.,.
CCOC(=O)c1cccc(NC(=O)C2CCN(S(=O)(=O)c3ccc4c(c3)oc(=O)n4C)CC2)c1,.,0%[59 µM],48%,-2%,-8%,.
CC1(C)CC(=O)C2=C(C1)N=C1c3ccccc3C(=O)C1C2c1ccc(Cl)cc1 (stereo not given),-27%,10µM*,?,13µM*,?,-10%
CN(C)CCCN(C(=O)c1ccc([N+](=O)[O-])s1)c1nc2cc3c(cc2s1)OCCO3,2%,45µM*,-22%,?,?,-5%
O=C1NC(c2cccc3ccccc23)Nc2ccccc21 (stereo not given),.,.,32%,.,-12%,-7%
O=C(NC(=S)Nc1cccc(C(F)(F)F)c1)c1ccc2nonc2c1,?,45µM*,?,?,?,-16%
O=C1N/C(=C/c2cccs2)C(=O)N1Cc1ccc(Br)cc1,-4%,83%,24%,23%,-33%,-2%
O=C1NC(=O)c2cc(Nc3ccccc3)c(Nc3ccccc3)cc21,7%,21µM*!,.,.,.,.
SMILES,Sfp PPTase inh,G9a inh,HP1b chromo inh,BAZ2B inh,JMJD2A Tudor,PLK1 PBD inh
Clc1ccc(-c2c[n+]3c(n2-c2ccccc2)SCC3)cc1,0%,56µM*,31%,-9%,-6%,-2%
CCOc1ccc(C(=O)N2CCCN(C(=O)c3ccc(OCC)cc3)CC2)cc1,-6%,32µM*,10%,5%,-21%,?
CCOc1ccc(/C=N/Nc2ccccn2)cc1OC,56µM*,-9%,-14%,.,?,?
c1cc2c(cc1-c1csc(NNC3=NCCCCC3)n1)OCCO2,-95%,6.3µM*,?,35µM*,-26%[11.4 µM],19µM*
Cc1cc2c(OCC(CNC(C)(C)C)OC(=O)c3ccccc3)cccc2[nH]1 (stereo not given),9%,16µM*,.,.,.,.
CN(C)S(=O)(=O)c1ccc(S(=O)(=O)NCCN2CCOCC2)cc1,-4%,-11%,32%,-4%,-5%,-4%
Nc1c(S(=O)(=O)O)cc(Nc2ccc(Cl)cc2)c2c1C(=O)c1ccccc1C2=O,16µM*,.,.,.,.,.
CCN1C(=O)C=CC1=O,.,1µM*!,.,.,.,.
O=C(O)c1ccc(-n2cccc2/C=C2/SC(=O)N(CC(=O)N3CCCC3)C2=O)cc1,-8%,8.9µM*,14µM*,8.9µM*,10µM*,19µM*
COc1cccc(C(N)c2nc(-c3csc4ccccc34)cs2)c1 (stereo not given),.,.,.,.,.,-9%
N#C/C(C(=O)NCc1ccco1)=C1/SC=C(c2ccccc2)N1c1ccccc1,0%,16µM*,35%,-3%,-7%,1%
Cc1ccc(S(=O)(=O)c2nc(Nc3ccccc3N3CCOCC3)sc2Cl)cc1,-8%,-2%[0.501 µM],1%,54%,-25%,-8%
COc1cc(OC)c(/C=N/N2CCN(c3ccccc3OC)CC2)c(OC)c1,6%,-13%,-2%,?,?,-11%
CSc1ccc(/C=N/N2CCN(Cc3ccc(C)cc3C)CC2)cc1,-4%,?,-22%,45µM*,56µM*,2%
COC(=O)C1=NN(C(C)=O)C2(CC(=O)N(c3cccc(C)c3)C2=O)C1 (stereo not given),-16%,-5%[59 µM],2%,7%,-7%,-9%
COc1cc(NC(=O)c2cccc(Br)c2)nc(OC)n1,-8%,46%,45%,11%,-8%,-20%
O=C(Cn1cnc([N+](=O)[O-])c1)Nc1ccccc1C(F)(F)F,2%,.,23%,16%,?,30µM*
